# Assay outcomes: PubChem BioAssay, National Center for Advancing Translational Sciences (NCATS)
# ELG1 repair inh = inhibitors of ELG1-dependent DNA repair in HEK293T cells | 330,000 tested, 2.3% active | HEK293T ELG1-luciferase reporter, luminescence, 16 h; DNA damage induced by 5-fluorouridine | AID 504467 | Potency, µM (doses to about 46.1 µM), for the others: at the highest dose activity change, negative = inhibition, actives largely listed as inhibitors; further: potency means the concentration at half of the fitted maximal effect; nearly all actives have a fitted effect of over 55% in size
#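 DMSO vehicle served as the neutral condition. Each well held 2,000 cells given 5-fluorouridine plus compound; after 16 hr at 37 °C/5% CO2, ONE-Glo was added and luciferase measured 30 min later.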
# VP16 counter = Gal4-VP16 reporter inhibition counter-screen; Drosophila S2 Gal4-VP16 UAS-luciferase, luminescence, 20 h; 310,000 tested, 3.5% active; Potency, µM (doses to about 53.6 µM), inactives show at the highest dose activity, negative = inhibition, most hits filed as inhibitors; AID 2546;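 further: Gal4-VP16 expression switched on by copper sulfate through the metallothionein promoter; potency means the concentration at half of the fitted maximal effect; nearly all actives have a fitted effect of over 50% in size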
# TDP1 cell noCPT = qHTS for Inhibitors of human tyrosyl-DNA phosphodiesterase 1 (TDP1): qHTS in cells in absence of CPT. DT40 Tdp1-/- hTDP1 cells, no CPT, ATP luminescence, 48 h. Potency, µM (titrated, usually from 46.2 µM), inactives show at the highest dose activity change, negative = growth inhibition, usual class: inhibitors. 420,000 tested, 15% active; further: potency means the concentration at half of the fitted maximal effect; nearly all actives have a fitted effect of over 55% in size
#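 Cells were dispensed at 400 per well, compounds added by pin tool, plates incubated ≥48 hr at 37 °C, then CellTiter-Glo added for 30 min at room temperature before luminescence reading. Line: DT40 Tdp1-/- complemented with hTDP1; camptothecin omitted.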
# IL-1B inflam inh = inflammasome signaling inhibition, IL-1 beta readout | THP-1 LPS/ATP IL-1B secretion, AlphaLISA, 16 h; stronger effect = lower value | activity change, % at 57.5 µM | 360,000 tested, 4.7% active | AID 743279; in the data active means activity change below about -50%; inconclusive means mostly about -30% to -49%
#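 THP-1 cells pretreated 1 hr with compounds (up to 57.5 uM final), then stimulated with LPS (250 ng/mL final) plus ATP (1.25 mM final); secreted IL-1B measured by AlphaLISA after 16 hr, decreased signal indicating inhibition.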
# RORgamma inh = blocks mouse ROR gamma transcriptional activity; P51450; Drosophila S2 Gal4-RORgamma UAS-luciferase reporter, 20 h; Potency, µM (top dose mostly 53.6 µM), inactives show at the top dose activity change, negative = inhibition, usual class: inhibitors; 310,000 tested, 5.4% active; further: potency means the concentration at half of the fitted maximal effect; nearly all actives have a fitted effect of over 60% in size
# Target sequence (P51450 whole entry, looked up, the tested form may be a part): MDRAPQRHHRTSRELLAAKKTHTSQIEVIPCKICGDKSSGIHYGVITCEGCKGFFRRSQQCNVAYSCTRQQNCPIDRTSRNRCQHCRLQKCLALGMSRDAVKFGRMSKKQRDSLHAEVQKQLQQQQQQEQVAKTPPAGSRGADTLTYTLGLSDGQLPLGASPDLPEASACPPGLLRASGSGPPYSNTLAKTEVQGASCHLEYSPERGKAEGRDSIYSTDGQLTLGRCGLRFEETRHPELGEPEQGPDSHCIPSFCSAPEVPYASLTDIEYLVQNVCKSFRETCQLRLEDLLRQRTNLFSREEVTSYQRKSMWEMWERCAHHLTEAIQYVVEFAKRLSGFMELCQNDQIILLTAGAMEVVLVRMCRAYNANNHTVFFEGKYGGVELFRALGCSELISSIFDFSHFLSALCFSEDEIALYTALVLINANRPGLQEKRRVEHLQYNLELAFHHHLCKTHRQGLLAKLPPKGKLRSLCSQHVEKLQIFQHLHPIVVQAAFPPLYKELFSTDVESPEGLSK
#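 Read-out: Photinus luciferase luminescence; inhibitors lower reporter signal. Insect Schneider cells with Gal4-ROR gamma fusion under metallothionein promoter, UAS reporter; 700 uM final copper sulfate induction, 20 hr, ambient temperature.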
# TDP1 cell CPT = DT40-hTDP1 cell growth loss with CPT; chicken DT40 Tdp1-/-;hTDP1 cells + 20 nM CPT, ATP luminescence, 48 h; Potency, µM (titrated, usually from 46.2 µM), for the others: at the top dose activity change, negative = growth inhibition, hits mostly inhibitors; 420,000 tested, 12% active; further: potency means the concentration at half of the fitted maximal effect; nearly all actives have a fitted effect of over 55% in size
#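 Chicken DT40 Tdp1-/- cells stably complemented with human TDP1 were seeded at 400 cells/well in medium containing 20 nM camptothecin, exposed to pin-transferred compounds, and grown at 37 °C for at least 48 hr. Viability was read as ATP luminescence.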
# Active calls of the source: *; ? = inconclusive; . = no result given; [ ] = remark or other dose. Most compounds without a hit are left out; they make up all but 21% or so of the library. Unless noted, the call rests on the fitted dose curve; in most records, active means well fitted curve in the direction sought with a large enough effect; inconclusive means small, poorly fitted or top-dose-only effect, or another doubt; inactive means no such curve, though single readings can be large; an effect the other way counts as inactive or inconclusive. On the % scale 0 is the no-effect control and ±100 the full control effect.
SMILES,ELG1 repair inh,VP16 counter,TDP1 cell noCPT,IL-1B inflam inh,RORgamma inh,TDP1 cell CPT
CCC(C(=O)Nc1cccc(S(=O)(=O)N(C)c2ccccc2)c1)c1ccccc1 (stereo unspecified),?,.,18µM*,-1,.,18µM*
CC(C)CN(C(=O)c1ccc(-n2cncn2)c([N+](=O)[O-])c1)C1CCS(=O)(=O)C1 (stereo unspecified),25%,.,-6%,11,.,3%
COCCn1c(=NC(=O)/C=C/c2cccs2)sc2cc(NC(C)=O)ccc21,-15%,-5%,23µM*,0,15%,?
COc1ccc(CC(N)c2csc(NC(=O)c3ccccc3OC)n2)cc1 (stereo unspecified),.,.,-25%,-7,.,?
COc1ccc(O)c(CNc2ccccc2F)c1,20%,11%,?,-20,9%,-16%
O=C(CCl)Nc1ccc(N=Nc2ccccc2)cc1,?,?,?,-98*,?,2.9µM*
COc1ccccc1N1CCN(C(=O)Cn2ncc3c(=O)oc4ccc(C)cc4c32)CC1,.,.,?,.,.,-27%
NS(=O)(=O)c1cccc(NC(=O)CC23CC4CC(C2)CC(CC(=O)Nc2cccc(S(N)(=O)=O)c2)(C4)C3)c1,-1%,-5%,-6%,1,-18%,0%
O=C(Nc1cccc(Cl)c1)C1C2C=CC3(O2)C1C(=O)N(CCCN1CCCCC1)C3C(=O)NC1CCCCC1 (stereo unspecified),0%,-3%,7%,5,0%,15%
COc1ccc(-c2nc3cc(F)ccc3cc2CN(C(=O)c2ccc3c(c2)OCO3)C2CC2)cc1,.,.,-12%,.,.,17%
COc1ccc(C2Nc3cccc4cccc(c34)N2)cc1,11%,0%,?,29,-32%,21µM*
O=C(NC1CCOCC1)C1CCC(=O)N(Cc2cccc(C(F)(F)F)c2)C1 (stereo unspecified),11%,0%,-5%,0,1%,-10%
COc1ccc(C/C(C)=N/NC(=S)Nc2ccc(C(C)C)cc2)cc1,-4%,?,?,24,4.5µM*,?
COc1ccc(NS(=O)(=O)c2cccc(C(=O)N3CCN(S(=O)(=O)c4ccccc4)CC3)c2)cc1,.,.,?,0,.,?
CN(CCOc1ccccc1)C(=O)C1CCN(C(=O)c2ccc(F)cc2)CC1,4%,-10%,?,10,-33%,?
CCC1Oc2ccc(C)cc2N(CC(=O)N(Cc2ccc(C)o2)C2CC(C)(C)NC(C)(C)C2)C1=O (stereo unspecified),-11%,-3%,?,.,?,18µM*
CCOC(=O)c1c(NC(=O)CS(=O)(=O)c2cn(CC)c3ccccc23)sc2c1CCCCC2,0%,11%,?,27,?,21µM*
CN(C)c1ncc2nc(-c3cc(F)cc(F)c3)c(=O)n(C3CC3)c2n1,.,-21%,6%,.,0%,-2%
CCCCOc1ccc(S(=O)(=O)NCc2csc(C)n2)cc1,-26%,.,23µM*,?,-11%[0.365 µM],13µM*
O=C1OCCN1/N=C/c1ccc([N+](=O)[O-])o1,18%,.,15µM*,22,?,13µM*
Oc1ccc(CNc2ccccc2)c2cccnc12,-3%,0.79µM*,2.6µM*,9,16µM*,3.7µM*
Cc1ccc(C2=NCCn3c2c2ccc([N+](=O)[O-])cc2[n+]3[O-])cc1,-3%,.,10µM*,8,.,4.1µM*
CCCCNC(=S)NCc1ccc2c(c1)cc(C)n2C,12%,?,?,10,11µM*,?
Fc1ccccc1-c1nc2ccccc2[nH]1,?,-4%,-21%,-2,35%,-6%
O=C(NNC(=O)c1cnccn1)c1ccc(Cl)c(Cl)c1,?,10µM*,3.7µM*,166,6.3µM*,7.3µM*
SMILES,ELG1 repair inh,VP16 counter,TDP1 cell noCPT,IL-1B inflam inh,RORgamma inh,TDP1 cell CPT
CC(C)c1nnc(NC(=O)c2nc(S(=O)(=O)Cc3ccccc3)ncc2Cl)s1,?,11µM*,9.2µM*,-103*,22µM*,5.8µM*
COc1ccc(C2c3c(ccc4ccccc34)Oc3ncn4nc(Cc5ccccc5)nc4c32)cc1OC (stereo unspecified),?,-6%,?,-11,-8%[10 µM],-11%
Cc1ccc(S(=O)(=O)Nc2cc3c(cc2NCc2ccccc2)n(C)c(=O)n3C)cc1,.,.,16µM*,.,.,9.2µM*
CCOC(=O)c1cnc2c(C)cccc2c1Nc1ccc(OC(C)C)cc1,.,.,23µM*,.,.,?
O=C(Nc1cccc(S(=O)(=O)N2CCCCC2)c1)c1ccc2ccccc2n1,-12%,?,21µM*,-14,?,29µM*
COc1cccc2c1cc1c(=O)n(CC(=O)NCCCN3CCN(C)CC3)nc(C)n12,15%,-5%,4%,56,-17%,25%
Cc1nn(CC(=O)NC2CCS(=O)(=O)C2)c(C)c1[N+](=O)[O-] (stereo unspecified),?,.,3%,13,.,-1%
NNc1nc2cc3c(cc2s1)OCCO3,?,?,?,-5,?,?
CCOC(=O)C1=C(CS(=O)(=O)c2ccc(C(C)(C)C)cc2)NC(=O)NC1c1cccc(OC)c1 (stereo unspecified),.,.,16µM*,.,.,16µM*
Cc1nn(Cc2cccc(C(=O)Nc3ccn(Cc4ccccc4F)n3)c2)c(C)c1[N+](=O)[O-],?,-6%,?,0,1%,23µM*
c1coc(CNc2c3c(nc4ncnn24)CCCC3)c1,-18%,-1%,-17%,5,42%,?
OC[C@@H]1CN(Cc2cccs2)C[C@H](n2cnc3c(NCc4ccncc4)ncnc32)O1,.,.,-4%,2,.,7%
COc1ccc(-c2nc(CSCC(=O)NCc3ccc4c(c3)OCO4)c(C)o2)cc1OC,?,3%,?,-20,45%,?
CC(Oc1ccccc1F)C(=O)Nc1ccc(-c2nc3ccccc3s2)cc1 (stereo unspecified),.,.,-26%,.,.,-21%
C[C@@H](c1ccccc1)N1C[C@@H](COCc2ccccc2)Oc2cc(N3CCC[C@H]3CO)ccc2S1(=O)=O,.,.,21µM*,?,.,?
CCOCCCn1c(=N)c(C(=O)NC2CCCC2)cc2c(=O)n3cccc(C)c3nc21,.,.,21µM*,.,.,?
CC1CC(C)CN(C(=S)NC2CCCCC2)C1 (stereo unspecified),-3%,?,26µM*,14,?,?
COC(=O)C1SCC2C(=O)N(Cc3ccccc3)CC(=O)N21 (stereo unspecified),2%,-2%,2%,27,1%,4%
Cc1cc(C(=O)N2CCC(C)(C(=O)NS(=O)(=O)C3CC3)C2)n(C(C)(C)C)n1 (stereo unspecified),.,.,26%,0,.,1%
CCC(=O)NC(=S)Nc1cccc(C(C)=O)c1,5%,13%,?,-20,11µM*,-14%
Cc1ccc(Nc2sc(C(=O)c3ccc(F)cc3)c(N)c2S(=O)(=O)c2ccc(C)cc2)cc1,.,.,?,.,.,18µM*
